# Tests used:
# Assay in all cases: DAPPL (digital affinity profiling via proximity ligation, sequencing); 10 mM Tris-HCl pH 7.5, 50 mM NaCl, 1 mM DTT, 4% glycerol, room temperature, 30 min; GST-TFs on glutathione beads, 16-mer random dsDNA library, 0.1% formaldehyde crosslink after washing; high values mean tight binding
# Details in all cases: protein: recombinant; tags: N-terminal GST; dsDNA, one strand shown
# ETV1 = ETV1 (Homo sapiens, UniProt P50549 1-477)
# Outline: (§1)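 Sequencing on an Illumina NextSeq500 followed washing, crosslinking with 0.1% formaldehyde, proximity ligation (BsaI/T4 ligase, 1 h, 37 °C) and PCR amplification of pools that had been incubated for 30 min at room temperature with 200 nmole of a random double-stranded 16-mer DNA library in Tris/NaCl/DTT/glycerol buffer. Each pool held DNA-barcoded human transcription factors, expressed in yeast as GST fusions and captured on glutathione beads, plus a tag-only sample. Binding signal is a hexamer's read frequency for a factor divided by its frequency in the tag-only sample.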
# ERF = target: T1, ERF (Homo sapiens, UniProt P50548 1-548)
# T1 sequence: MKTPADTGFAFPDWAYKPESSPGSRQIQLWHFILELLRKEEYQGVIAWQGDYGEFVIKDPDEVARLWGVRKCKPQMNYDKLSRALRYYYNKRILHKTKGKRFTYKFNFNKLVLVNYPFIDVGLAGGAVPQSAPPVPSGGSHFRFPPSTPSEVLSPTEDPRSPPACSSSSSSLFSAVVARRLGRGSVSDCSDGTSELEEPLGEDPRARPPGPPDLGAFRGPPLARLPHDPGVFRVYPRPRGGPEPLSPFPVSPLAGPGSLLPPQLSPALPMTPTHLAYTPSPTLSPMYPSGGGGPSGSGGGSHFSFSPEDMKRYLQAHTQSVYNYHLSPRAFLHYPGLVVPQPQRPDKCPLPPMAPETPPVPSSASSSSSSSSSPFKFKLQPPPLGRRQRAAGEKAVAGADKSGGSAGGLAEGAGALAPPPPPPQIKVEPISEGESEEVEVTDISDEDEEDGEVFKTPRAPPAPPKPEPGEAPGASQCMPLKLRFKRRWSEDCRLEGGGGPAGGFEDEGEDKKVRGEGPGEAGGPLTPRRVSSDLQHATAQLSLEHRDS
# Outline: as §1
# ETV3L = target: T2, ETV3L (Homo sapiens, UniProt Q6ZN32 1-361)
# T2 sequence: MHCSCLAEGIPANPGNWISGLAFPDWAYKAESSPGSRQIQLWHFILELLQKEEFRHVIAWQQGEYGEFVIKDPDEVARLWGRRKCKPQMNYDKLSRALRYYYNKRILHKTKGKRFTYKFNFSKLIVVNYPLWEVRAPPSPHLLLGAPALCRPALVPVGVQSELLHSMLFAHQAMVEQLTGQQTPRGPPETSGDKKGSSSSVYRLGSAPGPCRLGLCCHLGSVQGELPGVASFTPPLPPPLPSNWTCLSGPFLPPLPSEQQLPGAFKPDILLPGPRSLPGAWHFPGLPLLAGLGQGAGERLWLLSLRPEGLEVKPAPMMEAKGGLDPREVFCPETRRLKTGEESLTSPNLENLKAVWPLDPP
# Outline: as §1
# ETS2 = target: T3, ETS2 (Homo sapiens, UniProt P15036 1-469)
# T3 sequence: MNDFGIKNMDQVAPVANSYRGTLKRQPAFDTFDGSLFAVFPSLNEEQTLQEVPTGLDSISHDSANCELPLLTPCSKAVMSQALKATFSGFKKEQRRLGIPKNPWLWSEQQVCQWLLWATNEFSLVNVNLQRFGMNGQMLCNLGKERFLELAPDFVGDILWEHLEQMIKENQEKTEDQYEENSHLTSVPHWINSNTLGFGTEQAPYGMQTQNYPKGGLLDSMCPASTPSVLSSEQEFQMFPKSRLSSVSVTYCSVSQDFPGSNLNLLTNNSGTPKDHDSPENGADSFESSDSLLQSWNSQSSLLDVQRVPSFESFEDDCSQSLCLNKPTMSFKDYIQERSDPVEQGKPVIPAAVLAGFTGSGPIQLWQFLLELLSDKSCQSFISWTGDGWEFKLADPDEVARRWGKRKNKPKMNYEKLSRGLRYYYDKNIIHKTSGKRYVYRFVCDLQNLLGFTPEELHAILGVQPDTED
# Outline: as §1
# SPDEF = target: T4, SPDEF (Homo sapiens, UniProt O95238 1-335)
# T4 sequence: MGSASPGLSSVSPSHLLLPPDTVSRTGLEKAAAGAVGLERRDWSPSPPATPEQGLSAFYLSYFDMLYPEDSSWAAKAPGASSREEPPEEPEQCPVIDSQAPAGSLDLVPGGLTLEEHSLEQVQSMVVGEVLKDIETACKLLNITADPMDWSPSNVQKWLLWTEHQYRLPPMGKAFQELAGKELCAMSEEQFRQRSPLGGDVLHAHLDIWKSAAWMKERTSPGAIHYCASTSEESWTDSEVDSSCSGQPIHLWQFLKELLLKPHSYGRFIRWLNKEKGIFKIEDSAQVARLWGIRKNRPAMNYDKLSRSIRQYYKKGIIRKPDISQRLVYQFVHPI
# Outline: as §1
# ETV7 = target: T5, ETV7 (Homo sapiens, UniProt Q9Y603 1-341)
# T5 sequence: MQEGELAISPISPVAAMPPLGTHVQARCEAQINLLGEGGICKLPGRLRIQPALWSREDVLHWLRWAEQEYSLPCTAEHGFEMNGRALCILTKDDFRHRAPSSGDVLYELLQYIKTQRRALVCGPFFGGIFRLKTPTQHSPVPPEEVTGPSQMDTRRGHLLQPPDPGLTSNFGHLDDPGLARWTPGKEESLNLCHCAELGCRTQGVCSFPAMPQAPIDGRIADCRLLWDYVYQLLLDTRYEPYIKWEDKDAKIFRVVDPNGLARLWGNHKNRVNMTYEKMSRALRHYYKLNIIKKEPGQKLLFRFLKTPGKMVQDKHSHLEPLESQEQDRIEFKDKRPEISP
# Outline: as §1
# ELF5 = target: T6, ELF5 (Homo sapiens, UniProt Q9UKW6-2 1-255)
# T6 sequence: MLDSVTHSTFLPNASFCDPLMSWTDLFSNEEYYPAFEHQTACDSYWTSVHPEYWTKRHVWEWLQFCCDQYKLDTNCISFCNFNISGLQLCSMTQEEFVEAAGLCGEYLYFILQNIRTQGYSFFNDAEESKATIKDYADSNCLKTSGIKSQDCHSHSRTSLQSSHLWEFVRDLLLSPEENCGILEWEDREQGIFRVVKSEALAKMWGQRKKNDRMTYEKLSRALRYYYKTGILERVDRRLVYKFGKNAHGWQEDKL
# Outline: as §1
# ETV3 = target: T7, ETV3 (Homo sapiens, UniProt P41162-2 1-143)
# T7 sequence: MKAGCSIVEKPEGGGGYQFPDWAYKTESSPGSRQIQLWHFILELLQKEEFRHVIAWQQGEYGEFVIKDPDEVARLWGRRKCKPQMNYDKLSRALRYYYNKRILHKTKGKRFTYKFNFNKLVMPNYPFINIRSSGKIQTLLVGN
# Outline: as §1
# ETV6 = ETV6 (Homo sapiens, UniProt P41212 1-452)
# Outline: as §1
# Sequence of ETV1 (P50549 whole entry, the tested form may be a part): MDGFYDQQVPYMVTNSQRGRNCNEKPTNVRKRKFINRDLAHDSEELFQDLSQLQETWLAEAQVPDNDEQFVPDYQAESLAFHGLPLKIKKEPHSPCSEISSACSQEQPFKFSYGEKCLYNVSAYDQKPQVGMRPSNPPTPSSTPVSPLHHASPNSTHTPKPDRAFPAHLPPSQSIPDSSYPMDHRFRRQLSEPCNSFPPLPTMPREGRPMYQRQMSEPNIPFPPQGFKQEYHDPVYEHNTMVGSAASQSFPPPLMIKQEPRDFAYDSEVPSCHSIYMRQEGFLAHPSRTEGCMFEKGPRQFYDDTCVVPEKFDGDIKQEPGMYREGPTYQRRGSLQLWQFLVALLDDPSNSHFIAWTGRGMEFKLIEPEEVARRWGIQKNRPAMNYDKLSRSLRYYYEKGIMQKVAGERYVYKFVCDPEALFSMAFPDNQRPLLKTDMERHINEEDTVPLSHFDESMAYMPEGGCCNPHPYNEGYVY
# Sequence of ETV6 (P41212 whole entry): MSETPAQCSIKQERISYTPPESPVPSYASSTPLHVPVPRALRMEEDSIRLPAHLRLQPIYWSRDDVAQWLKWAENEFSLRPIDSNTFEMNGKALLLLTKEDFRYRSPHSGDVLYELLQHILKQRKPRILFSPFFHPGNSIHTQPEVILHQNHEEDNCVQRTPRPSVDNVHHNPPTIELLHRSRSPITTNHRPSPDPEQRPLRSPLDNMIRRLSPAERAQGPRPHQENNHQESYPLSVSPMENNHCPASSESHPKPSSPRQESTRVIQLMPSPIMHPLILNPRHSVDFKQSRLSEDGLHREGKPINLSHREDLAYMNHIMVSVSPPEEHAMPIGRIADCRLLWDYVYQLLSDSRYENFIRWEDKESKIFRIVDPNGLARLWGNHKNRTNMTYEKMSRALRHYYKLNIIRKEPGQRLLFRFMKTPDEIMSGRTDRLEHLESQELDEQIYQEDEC
sequence,measurement,setting,value
GGAAAA,binding signal,ETV1,"1.27 fold enrichment (6-mer frequency, TF over GST control)"
same,binding signal,ERF,"1.12 fold enrichment (6-mer frequency, TF over GST control)"
same,binding signal,ETV3L,"1.31 fold enrichment (6-mer frequency, TF over GST control)"
same,binding signal,ETS2,"1.27 fold enrichment (6-mer frequency, TF over GST control)"
same,binding signal,SPDEF,"1.12 fold enrichment (6-mer frequency, TF over GST control)"
same,binding signal,ETV7,"1.26 fold enrichment (6-mer frequency, TF over GST control)"
same,binding signal,ELF5,"1.67 fold enrichment (6-mer frequency, TF over GST control)"
same,binding signal,ETV3,"1.31 fold enrichment (6-mer frequency, TF over GST control)"
same,binding signal,ETV6,"1.53 fold enrichment (6-mer frequency, TF over GST control)"

# From paper PMC7862700, “An all-to-all approach to the identification of sequence-specific readers for epigenetic DNA modifications on cytosine”
